Results filed as inconclusive are left out. A number with no mark means an inactive call. The source made the active and inactive calls. Calls come from the whole dose curve.
Target: Nucleoprotein (Lymphocytic choriomeningitis virus (strain Armstrong)) (UniProt P09992)
Experiment: qHTS for Inhibitors of the Functional Ribonucleoprotein Complex (vRNP) of Lymphocytic Choriomeningitis Arenaviruses (LCMV): LCMV Primary Screen - GLuc reporter signal (AID 1347086); note: nearly all actives have a fitted effect of over 70% in size
Settings: LCMV minigenome vRNP cell assay, Gaussia luciferase reporter; series mostly up to 57.5 µM; activity change, negative = inhibition: at the top concentration
% is set by controls: 0 for no effect and ±100 for the full control effect.

Nucleoprotein (Lymphocytic choriomeningitis virus (strain Armstrong)), sequence (P09992 whole entry, looked up): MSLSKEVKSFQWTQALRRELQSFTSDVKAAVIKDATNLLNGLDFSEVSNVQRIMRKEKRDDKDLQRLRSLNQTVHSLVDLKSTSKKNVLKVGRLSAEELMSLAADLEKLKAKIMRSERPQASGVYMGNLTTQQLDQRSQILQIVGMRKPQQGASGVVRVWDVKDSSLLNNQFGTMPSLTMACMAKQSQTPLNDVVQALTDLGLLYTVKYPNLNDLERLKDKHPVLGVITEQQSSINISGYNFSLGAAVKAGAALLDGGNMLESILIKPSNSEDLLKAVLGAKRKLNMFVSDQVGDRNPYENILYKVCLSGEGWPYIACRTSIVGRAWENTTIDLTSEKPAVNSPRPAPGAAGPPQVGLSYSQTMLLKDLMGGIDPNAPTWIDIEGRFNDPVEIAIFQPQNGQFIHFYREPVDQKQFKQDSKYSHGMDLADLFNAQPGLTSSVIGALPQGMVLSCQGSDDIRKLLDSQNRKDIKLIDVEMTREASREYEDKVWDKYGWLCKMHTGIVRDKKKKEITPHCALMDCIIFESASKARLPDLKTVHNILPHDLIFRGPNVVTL

Compared with `Cc1ncc(CO)c(C=O)c1O`, `CCOC(=O)c1ccccc1O` is higher in “activity change, negative = inhibition” value: -0.972% for the first, 12.8% for the second.

First: COc1cc(/C=C/C(=O)O[C@H]2CC[C@]34C[C@]35CC[C@]3(C)[C@@H]([C@H](C)CCC=C(C)C)CC[C@@]3(C)[C@@H]5CC[C@H]4C2(C)C)ccc1O
Second: CN1[C@@H]2CCC[C@@H]1CC(NC(=O)c1nn(C)c3ccccc13)C2 (stereo partly drawn)
The “activity change, negative = inhibition” value of the first is higher: 2.87% for the first, -1.71% for the second.

First: O=C(c1ccccc1)c1ccccc1
Second: O=C(O)COc1nn(Cc2ccccc2)c2ccccc12
The “activity change, negative = inhibition” value of the first is lower: 6.6% for the first, 26.6% for the second.

Compared with `COCCc1ccccn1`, `CC(C)CCOC(=O)c1ccc(N(C)C)cc1` is higher in “activity change, negative = inhibition” value: 19.1% for the first, 28.7% for the second.

Compared with `CC(=O)NS(=O)(=O)c1ccc(N)cc1`, `CC(C)CN(C[C@@H](O)[C@H](Cc1ccccc1)NC(=O)O[C@H]1CO[C@H]2OCC[C@H]21)S(=O)(=O)c1ccc(N)cc1` is lower in “activity change, negative = inhibition” value: 15.7% for the first, -1.49% for the second.

Compared with `O=C(O)C(S)C(S)C(=O)O` (stereo not drawn), `CC(O)C(=O)O` (stereo not drawn) is lower in “activity change, negative = inhibition” value: 4.75% for the first, -5.46% for the second.

Going from `CN(C)[C@@H]1C(=O)C(C(N)=O)=C(O)[C@@]2(O)C(=O)C3=C(O)c4c(O)cccc4C[C@H]3C[C@@H]12` to `NC(=O)COCCN1CCN(C(c2ccccc2)c2ccc(Cl)cc2)CC1` (stereo not drawn), the “activity change, negative = inhibition” value falls from -4.47% to -4.63%.

Compared with `COC(=O)c1cc(Cl)c(NC(C)=O)cc1OC`, `COc1ccccc1N1CCN(CCCCNC(=O)c2ccc(-c3ccc(C(C)=O)cc3)cc2)CC1` is lower in “activity change, negative = inhibition” value: 25.3% for the first, 9.29% for the second.

Compared with `CC(N)CCCC(C)(C)O` (stereo not drawn), `CCCC(CCC)(C(=O)OCC)C(=O)OCC` is higher in “activity change, negative = inhibition” value: -2.34% for the first, 0.144% for the second.

With `NCC(=O)CCC(=O)O` the “activity change, negative = inhibition” value was 5.54%.

With `NC(=O)N1c2ccccc2C=Cc2ccccc21` the Potency was “inactive”.
With `COc1cc(OC)c(C(=O)CCCN2CCCC2)c(OC)c1` the Potency was “inactive”.
`CCCc1nn(C)c2c(=O)[nH]c(-c3cc(S(=O)(=O)N4CCN(C)CC4)ccc3OCC)nc12` was tested, and the Potency was “inactive”.
In the case of `COc1cnc(NS(=O)(=O)c2ccc(N)cc2)nc1`, the Potency is reported as “inactive”.
